These results are taken from PubChem BioAssay (NCATS).

This is one part of the list. Results filed as inconclusive are left out. Activity calls are given as the source filed them. Calls follow the shape of the full dose curve.
% is scaled to controls: 0 for no effect and ±100 for the full control effect; potency is read from the fitted curve at half-maximal effect.

Chain of Furin (Homo sapiens) (P09958 whole entry, looked up): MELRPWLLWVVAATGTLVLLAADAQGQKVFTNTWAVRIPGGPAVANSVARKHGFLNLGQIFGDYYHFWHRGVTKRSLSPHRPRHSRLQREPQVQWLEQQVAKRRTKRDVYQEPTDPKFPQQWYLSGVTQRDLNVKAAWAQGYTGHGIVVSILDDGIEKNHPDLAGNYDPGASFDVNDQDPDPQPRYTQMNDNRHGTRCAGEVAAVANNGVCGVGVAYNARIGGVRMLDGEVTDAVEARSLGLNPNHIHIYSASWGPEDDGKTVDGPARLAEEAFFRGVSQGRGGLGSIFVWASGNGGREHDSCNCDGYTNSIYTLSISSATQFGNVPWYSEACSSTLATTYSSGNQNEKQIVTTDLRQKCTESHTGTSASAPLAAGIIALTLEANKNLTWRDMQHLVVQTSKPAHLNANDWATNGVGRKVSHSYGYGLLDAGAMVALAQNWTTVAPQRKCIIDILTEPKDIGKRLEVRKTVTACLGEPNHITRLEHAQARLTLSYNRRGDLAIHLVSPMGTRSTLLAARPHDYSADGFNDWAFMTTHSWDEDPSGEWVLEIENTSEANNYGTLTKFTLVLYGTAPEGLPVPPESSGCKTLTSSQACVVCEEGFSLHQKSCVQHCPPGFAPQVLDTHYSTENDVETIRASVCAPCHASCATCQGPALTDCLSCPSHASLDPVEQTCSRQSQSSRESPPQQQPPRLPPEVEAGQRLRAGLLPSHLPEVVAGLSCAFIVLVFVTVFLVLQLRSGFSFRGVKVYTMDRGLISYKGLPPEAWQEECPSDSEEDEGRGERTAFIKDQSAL

This assay concerns the target Furin (Homo sapiens) (UniProt P09958). Briefly: Selectivity profile for inhibitors of NSP2Pro chikungunya virus (CHIKV): Human furin counterscreen (AID 1964102). The note with it: Recombinant human furin enzymatic counterscreen, fluorogenic substrate; series mostly up to 50.6 µM; activity change, negative = inhibition: at the top concentration. The source says:
PI: Natalia J. Martinez Ph.D.
National Center for Advancing Translational Sciences (NCATS),
National Institute of Health (NIH), Rockville, Maryland
Chikungunya virus (CHIKV) is a mosquito-borne RNA virus that has emerged as one of the most important global arboviral threats in the last decade. Although the first CHIKV vaccine has recently been FDA approved for use in healthy adults at increased risk, to date, there are no available antiviral drugs for CHIKV infection. CHIKV nsP2 protease plays a crucial role in the processing of the viral polypeptide precursor to release enzymes required for viral replication, thus making it a promising drug target for antiviral discovery. Here, we established a high-throughput pipeline to identify small molecule inhibitors of nsP2 proteolytic activity. The pipeline is composed of a suite of 1,536-well in vitro assays to support quantitative high-throughput (qHTS) screening campaigns. Specifically, we developed a fluorescence resonance energy transfer (FRET)-based assay using a fluorogenic peptide substrate encompassing an endogenous cleavage site and purified recombinant protease domain (nsP2pro). Using this assay, we interrogated ~37,000 small molecules, including those in drug repurposing libraries as well as chemically diverse and medicinal chemistry-friendly compounds. Hits were selected for follow-up validation against full-length nsP2 and an additional peptide. FRET-based 1,536-well assays for papain, hepatitis C virus NS3-4A, and human furin proteases were implemented to characterize compound selectivity. […] Novel compounds were identified to be potential nsP2 inhibitors and molecular docking analyses were performed to explain the binding mode of selected hits. In vitro antiviral activity was evaluated for a subset of compounds using a high-throughput CHIKV infection assay. To our knowledge, the pipeline presented here is unprecedented for CHIKV antiviral discovery research.
PROTOCOL TABLE (as described by Inglese J, Shamu CE and Guy RK. 2007)
SEQUENCE No. (e.g., 1, 2, 3, etc.); […] (e.g., Cells, Incubation, Reagent, etc.); VALUE; DESCRIPTION.
1; Enzyme; 2 uL; 1,536-well solid-bottom, black plate (Greiner Bio One).
2; Compounds; 20 nL; Echo 655 acoustic dispenser (Beckman Coulter).
3; Incubation; 15 min; room temperature in the dark.
4: Reagent; 2 uL; pERTKR-AMC.
5; Detection; Fluorescence; time 0, Viewlux microplate reader (PerkinElmer) 355 nm excitation, 460 nm emission
6; Incubation; 15 min; room temperature
7; Detection; Fluorescence; time 15; ViewLux microplate reader (PerkinElmer), 355 nm excitation, 460 nm emission.
NOTES (numbers refer to sequence numbers above).
1. Two micro-liter of furin enzyme solution (40 nM final concentration) in assay buffer (20 mM Tris-HCl pH 8.0, 150 mM NaCl, with 0.01% Tween 20) were dispensed into a 1,536-well solid-bottom black plate (Greiner Bio One) using the Kalypsys Pintool Station.
2. Twenty nano-liter of compounds, positive control Aprotinin (50 uM final concentration), or neutral control DMSO were transferred to the assay plates. Compounds in counterscreen assays were tested at 11 concentrations, 1:3 dilution points from 25 uM to 0.42 nM.
3. The assay plates were incubated in the dark for 15 min.
4. After incubation, 2 uL of 0.625 uM pERTKR-AMC substrate in assay buffer for the Furin assay was added using the Kalypsys Pintool Station.
5-7. Plates were immediately read at time 0 then covered with stainless steel gasket lids and incubated for 15 min at room temperature in the dark. Fluorescence intensity in the assay plates were again read after incubation using the ViewLux imager equipped with AMC fluorescence optics. The change in fluorescence intensity over the 15-min reaction period was normalized against DMSO and inhibitor controls as described below.
Inglese J, Shamu CE and Guy RK, Reporting data from high throughput screening of small molecule libraries, Nature Chemical Biology, 2007, 3(8): 438-441. doi.org/10.1038/nchembio0807-438.
Take `CCc1ccccc1NC(=O)c1cnn(-c2ccc(F)cc2)c1C1CCNCC1`: the “activity change, negative = inhibition” value is 11.2% (inactive).
Same read-out and setting: for `N#CSc1cc(SC#N)c(N)nc1N` the value was -9.14% (inactive).
Same read-out and setting: for `CCOc1ccc(NC(=O)c2c(NC(=O)Cc3ccccc3)sc3c2CCC(C)C3)cc1` (stereo not drawn) the value was 1.84% (inactive).
For `C=CC(=O)c1ccc2ccccc2c1`, the “activity change, negative = inhibition” value is -7.94% (inactive).
On the same count and under the same terms, for `C=Cc1c(C)c2cc3nc(cc4[nH]c(cc5nc(cc1[nH]2)C(C)=C5CCC(=O)O)c(CCC(=O)OC)c4C)[C@@]1(C)C3=CC=C(C(=O)OC)[C@H]1C(=O)OC` the value was -5.53% (inactive); for `CO[C@]1(NC(=O)CSC(F)F)C(=O)N2C(C(=O)O)=C(CSc3nnnn3CCO)CO[C@H]21`, -6.32% (inactive); for `C[C@@H]1O[C@@H](O[C@@H]2[C@@H](O)[C@H](OCCc3ccc(O)c(O)c3)O[C@H](CO[C@@H]3O[C@H](CO)[C@@H](O)[C@H](O)[C@H]3O)[C@H]2OC(=O)/C=C/c2ccc(O)c(O)c2)[C@H](O)[C@H](O)[C@H]1O`, -11.8% (inactive).
`CCC(C)C(=O)OC1C(C)C2(O)C(C=C(CO)CC3(O)C(=O)C(C)=CC32)C2C(C)(C)C12OC(=O)C(C)C` (stereo not drawn): the “activity change, negative = inhibition” value was 3.07% [at 17.3 µM] (inactive).
Same read-out and setting: for `Oc1ccc(OC2CCCCO2)cc1` (stereo not drawn) the value was -5.57% (inactive); for `CC(=O)N[C@@H](C(=O)O[C@H]1CCC(C)(C)[C@@H]2CCC3=C(COC3=O)[C@@]12C)C(C)C`, 10.1% [at 33.5 µM] (inactive); for `CCOc1ccc(NC(=O)c2c(NC(=O)Cc3ccccc3)sc3c2CCCCC3)cc1`, -2.03% (inactive).
Take `C[C@@H]1C[C@@H](O)[C@@]23CO[C@]2(CO)C[C@@H](O)CC3[C@@]12CC(c1ccoc1)OC2=O` (stereo partly drawn): the “activity change, negative = inhibition” value was -1.18% [at 33.5 µM] (inactive).
On the same count and under the same terms, for `O=C(O)c1cccc(-n2[nH]c(-c3ccccc3)cc2=O)c1` the value was -8.51% (inactive).
On the same count and under the same terms, for `CCOc1ccc(N(Cc2ccccc2)C(=O)c2nc(S(C)(=O)=O)ncc2Cl)cc1` the value was -11.6% (inactive).
In the case of `COC([CH2][Hg])CNC(=O)c1ccccc1OCC(=O)O` (stereo not drawn), the Potency is 2060 nM (active).
Consider `CC1=C(/C=C/C(C)=C/C=C/C(C)=C/C=C/C=C(C)/C=C/C=C(C)/C=C/C2=C(C)CCCC2(C)C)C(C)(C)CCC1`, for which the “activity change, negative = inhibition” value was -4.84% (inactive).
Same read-out and setting: for `Cc1c(S(=O)(=O)O)oc2c1C(=O)C(=O)c1c-2ccc2c1CCCC2(C)C` the value was -9.26% (inactive).
On the same count and under the same terms, for `C[C@@H]1[C@H](O)[C@@H]2OC(=O)C3=C2[C@H](CCC3)[C@@]12C[C@@H](c1ccoc1)OC2=O` the value was -7.71% [at 33.5 µM] (inactive).
